Measured values reported in PubChem BioAssay AID1159580 (chemical genetic matrix, 2015).
“And” between values parts separate entries of the source, which are not always exact repeats. Equal entries are not always repeated. Screen size: about 5,500 compounds; about 2,000 (36%) were called active. About 18% were inconclusive and are not listed. Cut-off read from the data, not from the text of the source: active = normalized growth mostly below about 0.91 (no sharp cut-off); inconclusive = no clear call, values can overlap the other calls; inactive = mostly above about 0.92. Some of the results follow.

Assay: chemical genetic growth profiling, strain panel (AID 1159580);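 note: tested at 20 µM; growth read once vehicle control cultures reached saturation at 30 °C; 1 = growth at the plate median or of vehicle wells; lower values mean less growth of the strain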
Conditions: S. cerevisiae deletion strains, growth OD

Measured: normalized growth

CC(C)(C)CC(C)(C)c1ccc(O)c(Cc2ccc(Cl)cc2Cl)c1
inactive: locus YAL021C, strain ccr4, stronger effect = lower value 1 | locus YAL026C, strain drs2, stronger effect = lower value 1.03 | locus YAL030W, strain snc1, stronger effect = lower value 1.01 | locus YBL061C, strain skt5, stronger effect = lower value 1.01 | locus YBR009C, strain hhf1, stronger effect = lower value 0.995 | locus YBR021W, strain FUR4, stronger effect = lower value 0.993 | locus YBR023C, strain chs3, stronger effect = lower value 1.02 | locus YBR171W, strain sec66, stronger effect = lower value 1.02 | locus YBR229C, strain ROT2, stronger effect = lower value 1.01 | locus YBR231C, strain swc5, stronger effect = lower value 1.01 | locus YBR279W, strain paf1, stronger effect = lower value 1.02 | locus YCL011C, strain gbp2, stronger effect = lower value 1.01 | locus YCL016C, strain dcc1, stronger effect = lower value 1.01 | locus YCL029C, strain bik1, stronger effect = lower value 1.02 | locus YCL061C, strain MRC1, stronger effect = lower value 1.02 | locus YCL069W, strain vba3, stronger effect = lower value 1.03 | locus YCR088W, strain abp1, stronger effect = lower value 1.02 | locus YDL005C, strain med2, stronger effect = lower value 1.03 | locus YDL035C, strain GPR1, stronger effect = lower value 1.01 | locus YDL040C, strain nat1, stronger effect = lower value 1 | locus YDL074C, strain BRE1, stronger effect = lower value 1.01 | locus YDL101C, strain DUN1, stronger effect = lower value 1 | locus YDL134C, strain PPH21, stronger effect = lower value 1 | locus YDL185W, strain tfp1, stronger effect = lower value 1.01 | locus YDL192W, strain arf1, stronger effect = lower value 1.01 | locus YDR001C, strain nth1, stronger effect = lower value 1.02 | locus YDR069C, strain doa4, stronger effect = lower value 1.02 | locus YDR101C, strain arx1, stronger effect = lower value 0.997 | locus YDR137W, strain rgp1, stronger effect = lower value 1.03 | locus YDR159W, strain sac3, stronger effect = lower value 1.02 | locus YDR162C, strain NBP2, stronger effect = lower value 1 | locus YDR195W, strain ref2 1.08 | locus YDR297W, strain sur2, stronger effect = lower value 1.01 | locus YDR318W, strain mcm21, stronger effect = lower value 1.01 | locus YDR334W, strain swr1, stronger effect = lower value 1.04 | locus YDR335W, strain msn5, stronger effect = lower value 1.04 | locus YDR388W, stronger effect = lower value 1.01 | locus YDR392W, strain spt3, stronger effect = lower value 0.894 | locus YDR502C, strain sam2, stronger effect = lower value 1.02 | locus YEL003W, strain gim4, stronger effect = lower value 1.02 | locus YEL037C, strain rad23, stronger effect = lower value 1.02 | locus YEL061C, strain CIN8 (second series), stronger effect = lower value 1.03 | locus YEL061C, strain CIN8, stronger effect = lower value 1 | locus YER015W, strain faa2, stronger effect = lower value 1.01 | locus YER016W, strain bim1, stronger effect = lower value 1.03 | locus YER110C, stronger effect = lower value 1.02 | locus YER111C, strain swi4, stronger effect = lower value 1.05 | locus YER155C, strain BEM2 (second series), stronger effect = lower value 1.08 | locus YER155C, strain BEM2, stronger effect = lower value 0.998 | locus YER167W, strain BCK2, stronger effect = lower value 1 | locus YFR010W, strain ubp6, stronger effect = lower value 1.02 | locus YGL078C, strain dbp3, stronger effect = lower value 1.02 | locus YGL086W, strain mad1, stronger effect = lower value 1.01 | locus YGL167C, strain pmr1, stronger effect = lower value 1.02 | locus YGL173C, strain kem1, stronger effect = lower value 1.02 | locus YGL227W, strain vid30, stronger effect = lower value 1.02 | locus YGL240W, strain doc1, stronger effect = lower value 1.03 | locus YGL248W, strain PDE1, stronger effect = lower value 1 | locus YGL253W, strain hxk2, stronger effect = lower value 1.03 | locus YGR078C, strain PAC10, stronger effect = lower value 0.997 | locus YGR135W, strain pre9, stronger effect = lower value 1.01 | locus YGR229C, strain SMI1, stronger effect = lower value 0.992 | locus YGR252W, strain gcn5, stronger effect = lower value 1.04 | locus YHR013C, strain ard1, stronger effect = lower value 1.02 | locus YHR027C, strain rpn1, stronger effect = lower value 1.02 | locus YHR030C, strain SLT2, stronger effect = lower value 1 and 1.03 | locus YHR079C, strain IRE1 (second series), stronger effect = lower value 1.01 | locus YHR079C, strain IRE1, stronger effect = lower value 1.05 | locus YHR094C, strain hxt1, stronger effect = lower value 1.01 | locus YHR129C, strain ARP1, stronger effect = lower value 1.01 | locus YHR142W, strain chs7, stronger effect = lower value 1.02 | locus YHR200W, strain rpn10, stronger effect = lower value 1.01 | locus YIL066C, strain RNR3, stronger effect = lower value 1.01 | locus YIL073C, strain SPO22, stronger effect = lower value 1.04 | locus YIL125W, strain kgd1, stronger effect = lower value 1.02 | locus YIR030C, strain dcg1, stronger effect = lower value 1.02 | locus YJL092W, strain hpr5, stronger effect = lower value 1.02 | locus YJL095W, strain BCK1 (second series), stronger effect = lower value 1.01 | locus YJL095W, strain BCK1, stronger effect = lower value 1.01 and 1.04 | locus YJL115W, strain asf1, stronger effect = lower value 1.04 | locus YJL129C, strain trk1, stronger effect = lower value 0.981 | locus YJL134W, strain LCB3, stronger effect = lower value 1.01 | locus YJL154C, strain vps35, stronger effect = lower value 1.02 | locus YJL164C, strain tpk1, stronger effect = lower value 0.994 | locus YJL166W, strain qcr8, stronger effect = lower value 1.02 | locus YJL168C, strain set2, stronger effect = lower value 1.01 | locus YJL187C, strain SWE1 (second series), stronger effect = lower value 1.01 | locus YJL187C, strain SWE1, stronger effect = lower value 1.01 | locus YJR043C, strain POL32, stronger effect = lower value 1.01 | locus YJR066W, strain TOR1, stronger effect = lower value 0.925
